Only some compounds are listed: those with a hit (about 10% of all), similar ones and a draw of the others.
JMJD2A Tudor: qHTS Assay for Inhibitors of JMJD2A-Tudor Domain; Lysine-specific demethylase 4A (Homo sapiens), O75164; AlphaScreen JMJD2A-Tudor / H3K4me3 peptide binding; Potency, µM (series often up to 114 µM), inactives show at the highest dose activity change, negative = inhibition, most hits filed as inhibitors; 390,000 tested, 4.4% active; further: potency means the concentration at half of the fitted maximal effect; on the % scale 0 is the no-effect control and ±100 the full control effect; nearly all actives have a fitted effect of over 50% in size
Six1-Eya2 inh: qHTS Assay for Inhibitors of the Six1/Eya2 Interaction. Homeobox protein SIX1 (Homo sapiens) + Protein phosphatase EYA2 (Homo sapiens), …. AlphaScreen GST-Six1/His-Eya2 binding, biochemical; hits give low values. activity change, % (no concentration beside the values). 360,000 tested, 0.56% active. AID 651725, 2012; in the data active means activity change below about -65%; inconclusive means mostly about -30% to -63%; further: on the % scale 0 is the no-effect control and ±100 the full control effect
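Six1/Eya2 binding was read as AlphaScreen signal after compounds were pinned into GST-Six1 plus His-tagged Eya2 (5X stock 250/500 nM) in pH 8.0 Tris/NaCl/TCEP buffer, beads added, then incubated 1 h, 37 C, dark.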
G9a block: qHTS Assay for Inhibitors of Histone Lysine Methyltransferase G9a | G9a H3K9 monomethylation, AlphaScreen, 2 h | Potency, µM (top dose mostly 102 µM), for inactives: top-dose activity, negative = inhibition, actives largely listed as inhibitors | 350,000 tested, 8.8% active; further: potency means the concentration at half of the fitted maximal effect; on the % scale 0 is the no-effect control and ±100 the full control effect; nearly all actives have a fitted effect of over 75% in size
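G9a (20 nM) was preincubated 15 min with compound, then reacted 2 h at room temperature with 500 nM biotin-H3K9 peptide and 20 µM SAM. Monomethyl-H3K9 detected by AlphaScreen using anti-H3K9me1 antibody.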
CtBP-E1A blk: qHTS Assay for Inhibitors of the CtBP/E1A Interaction; CtBP / adenovirus E1A interaction (AlphaScreen); AlphaScreen GST-E1A/His-CtBP binding, 1536-well; hits give low values; activity change, % (concentration not given with the values); 340,000 tested, 0.49% active; AID 651724, 2012; in the data active means activity change below about -65%; inconclusive means mostly about -30% to -63%; further: on the % scale 0 is the no-effect control and ±100 the full control effect
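In 5 uL wells, 23 nL compound meets equimolar GST-E1A and His-CtBP (5X stock 125 nM each) for 2 h, 37 °C. Beads (5X, 50 ug/mL) then 1 h, 37 °C, dark.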
BAZ2B inh: qHTS Assay for Inhibitors of BAZ2B; AlphaScreen BAZ2B-H3K14Ac peptide displacement; Potency, µM (highest dose often 114 µM), without a hit: top-dose activity change, negative = inhibition, actives largely listed as inhibitors; 360,000 tested, 4.4% active; AID 504333, 2011; further: potency means the concentration at half of the fitted maximal effect; on the % scale 0 is the no-effect control and ±100 the full control effect; nearly all actives have a fitted effect of over 60% in size
Target sequence (Q9UIF8 whole entry, looked up): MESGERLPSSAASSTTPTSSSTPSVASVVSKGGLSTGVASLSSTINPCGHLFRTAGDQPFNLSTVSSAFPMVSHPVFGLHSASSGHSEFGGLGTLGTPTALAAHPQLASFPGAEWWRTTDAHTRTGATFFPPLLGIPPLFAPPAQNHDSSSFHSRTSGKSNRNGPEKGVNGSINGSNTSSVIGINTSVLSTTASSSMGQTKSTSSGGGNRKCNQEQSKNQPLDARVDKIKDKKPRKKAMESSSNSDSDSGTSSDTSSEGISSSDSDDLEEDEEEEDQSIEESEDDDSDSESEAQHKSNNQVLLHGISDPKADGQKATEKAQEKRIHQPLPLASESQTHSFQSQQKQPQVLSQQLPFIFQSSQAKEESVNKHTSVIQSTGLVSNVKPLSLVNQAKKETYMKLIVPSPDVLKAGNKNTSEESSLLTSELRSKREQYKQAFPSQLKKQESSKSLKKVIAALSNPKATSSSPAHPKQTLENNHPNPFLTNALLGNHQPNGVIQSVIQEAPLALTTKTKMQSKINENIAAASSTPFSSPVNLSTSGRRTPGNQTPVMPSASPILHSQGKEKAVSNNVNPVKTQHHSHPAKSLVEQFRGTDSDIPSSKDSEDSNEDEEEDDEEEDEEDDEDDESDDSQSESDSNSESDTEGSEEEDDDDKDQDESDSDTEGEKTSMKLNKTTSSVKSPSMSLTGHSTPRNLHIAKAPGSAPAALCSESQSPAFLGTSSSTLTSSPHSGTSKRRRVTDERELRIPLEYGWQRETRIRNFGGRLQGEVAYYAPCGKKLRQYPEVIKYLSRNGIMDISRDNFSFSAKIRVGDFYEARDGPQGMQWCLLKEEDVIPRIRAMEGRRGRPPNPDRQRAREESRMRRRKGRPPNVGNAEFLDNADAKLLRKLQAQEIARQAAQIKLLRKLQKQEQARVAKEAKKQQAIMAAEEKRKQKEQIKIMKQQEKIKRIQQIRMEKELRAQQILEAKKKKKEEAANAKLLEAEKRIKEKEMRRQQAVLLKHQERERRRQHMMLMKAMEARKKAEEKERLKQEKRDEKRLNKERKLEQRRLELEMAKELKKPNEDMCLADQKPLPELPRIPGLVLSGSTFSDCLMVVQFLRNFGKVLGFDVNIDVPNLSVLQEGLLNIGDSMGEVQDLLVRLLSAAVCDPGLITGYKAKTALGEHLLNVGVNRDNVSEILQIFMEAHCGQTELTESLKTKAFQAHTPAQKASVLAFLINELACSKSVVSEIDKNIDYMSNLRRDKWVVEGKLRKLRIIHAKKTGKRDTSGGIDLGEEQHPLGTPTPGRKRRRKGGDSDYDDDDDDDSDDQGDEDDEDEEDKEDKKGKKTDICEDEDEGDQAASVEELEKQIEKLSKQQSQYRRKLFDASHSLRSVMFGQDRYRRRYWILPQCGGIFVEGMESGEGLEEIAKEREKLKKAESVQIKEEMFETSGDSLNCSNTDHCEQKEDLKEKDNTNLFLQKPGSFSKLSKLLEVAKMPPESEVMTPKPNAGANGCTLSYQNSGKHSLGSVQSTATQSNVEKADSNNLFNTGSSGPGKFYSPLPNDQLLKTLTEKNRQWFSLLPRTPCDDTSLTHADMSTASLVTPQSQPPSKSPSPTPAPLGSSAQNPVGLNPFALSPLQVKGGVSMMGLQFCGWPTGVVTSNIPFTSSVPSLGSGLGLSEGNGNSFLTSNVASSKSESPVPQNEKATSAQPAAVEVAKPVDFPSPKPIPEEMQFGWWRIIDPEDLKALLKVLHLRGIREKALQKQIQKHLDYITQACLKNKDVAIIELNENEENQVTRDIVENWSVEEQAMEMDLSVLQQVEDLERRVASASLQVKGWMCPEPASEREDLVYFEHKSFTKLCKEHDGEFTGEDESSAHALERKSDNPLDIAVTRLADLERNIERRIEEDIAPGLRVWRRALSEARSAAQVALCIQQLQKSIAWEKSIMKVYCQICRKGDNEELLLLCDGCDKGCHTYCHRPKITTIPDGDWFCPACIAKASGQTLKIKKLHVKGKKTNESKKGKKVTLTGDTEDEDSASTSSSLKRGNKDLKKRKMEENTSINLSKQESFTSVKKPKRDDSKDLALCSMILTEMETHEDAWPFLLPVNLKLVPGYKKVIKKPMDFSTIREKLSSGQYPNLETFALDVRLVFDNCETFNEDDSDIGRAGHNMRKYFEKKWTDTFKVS
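AlphaScreen displacement: compounds (up to 110uM) incubated 30 min at room temperature with a preformed 50 nM BAZ2B/50 nM biotinylated H3K14Ac peptide complex in PBS pH 7.4 with Tween-20. Donor and acceptor beads at 10 ug/mL final added, 20 min light-protected before reading.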
HP1b chromo inh: HTS for Inhibitors of HP1-beta Chromodomain Interactions with Methylated Histone Tails; Chromobox protein homolog 1 (Homo sapiens), P83916; AlphaScreen HP1-beta / biotin-H3K9me3 peptide binding; Potency, µM (series often up to 114 µM), for inactives: at the highest dose activity change, negative = inhibition, actives largely listed as inhibitors; 390,000 tested, 0.56% active; AID 540317, 2011; further: potency means the concentration at half of the fitted maximal effect; nearly all actives have a fitted effect of over 70% in size
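HP1-beta protein (50 nM final) preincubated 30 min at room temperature with biotinylated H3(1-18)K9me3 peptide (50 nM) in PBS pH 7.4, 0.01% Tween-20, then compound added for 30 min. AlphaScreen streptavidin donor/nickel chelate acceptor beads (10 ug/mL final), 30 min dark, luminescence read.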
An asterisk follows results filed as active; u = inconclusive; x = no result given; [ ] = another dose, or the depositor's remark. Unless noted, the call rests on the fitted dose curve; in most records, active means well fitted inhibition curve with a large enough effect; inconclusive means small, poorly fitted or top-dose-only effect; inactive means no such curve, though single readings can be large or run the other way.

SMILES | JMJD2A Tudor | Six1-Eya2 inh | G9a block | CtBP-E1A blk | BAZ2B inh | HP1b chromo inh
COc1ccc(Br)cc1CNC(=O)CCSCc1ccc(C)cc1 | 1.5% | x | 1.3%[59 µM] | x | 6.3% | -10.2%
CCOc1ccc(CCNC(=O)CN2C(=O)C(CC)Oc3ccccc32)cc1OCC (configuration not stated) | -5.2% | x | -2.6%[59 µM] | x | 5.0% | 36.7%
COc1ccc(CC(=O)NCc2nnc(SCc3ccc([N+](=O)[O-])cc3)n2C)cc1 | -14.7% | -2.3 | 12.9% | 4.9 | -13.0% | 17.5%
CC1=NN(c2ccccc2)C(=O)/C1=C\c1ccc(Br)s1 | 10µM* | -0.3 | 8.91µM* | x | 11.2µM* | u
Cc1cc(=O)oc2cc(NC(=S)NCc3ccccn3)ccc12 | -17.7% | -19.3 | 39.8µM* | -7.9 | u | 25.9%
Cc1cc(=O)[nH]c(/N=C(\N)Nc2cccc3ccccc23)n1 | u | 0.5 | 79.4µM* | 14.5 | 56.2µM* | 15.0%
CC1=CC(C)(C)n2c(O)c(N=NC(N)=S)c3c(C)ccc1c32 | -25.8% | 1.6 | -2.3% | -3.6 | -7.5% | 5.0%
COc1ccccc1NCC(=O)c1ccc(Cl)cc1 | u | -22.1 | 50.1µM* | -10.2 | u | u
C1=C(c2ccccc2)CCN(c2nc3ccccc3n3cnnc23)C1 | -34.5% | -23.5 | 22.4µM* | -26.0 | 6.2% | -1.1%
COc1ccc(NC(=O)CSc2nnc(-c3ccco3)c(-c3ccco3)n2)cc1OC | u | u | 7.08µM* | u | -9.4% | u
Cc1cc(C(=O)N/N=C/c2ccco2)n[nH]1 | -5.2% | 3.4 | 5.4% | 7.4 | 10.6% | 24.0%
Cc1[nH]n(-c2ccccc2)c(=O)c1/C=N/c1nn[nH]n1 | -9.8%[11.4 µM] | 4.3 | 50.1µM* | x | u | 19.9%
Cn1c(N)c(C(=O)Nc2ccc3ccccc3c2)sc1=S | -18.0% | -1.1 | 7.08µM* | 2.1 | 0.3% | -20.8%
CCOc1ccc(/C=C(\C#N)C(=O)Nc2sc3c(c2C(=O)OC)C(C(=O)OC)CC3)cc1OC (configuration not stated) | 56.2µM* | x | 1.41µM* | x | 50.1µM* | u
Cc1ccc2c(=O)c(C(=O)c3ccc(F)cc3)cn(CC(=O)NCc3ccccc3Cl)c2n1 | -11.3% | x | -9.4%[59 µM] | x | 10.6%[57.1 µM] | 55.3%
CCOC(=O)c1[nH]c(=S)[nH]c1C | 5.01µM* | -3.6 | x | 4.0 | x | 5.2%[57 µM]
O=C(O/N=C\c1ccc(N2CCCCC2)c([N+](=O)[O-])c1)c1cccc(Cl)c1 | u | -10.2 | 28.2µM* | -0.9 | u | u
CCOC(=O)c1ccc(NCCOC)c([N+](=O)[O-])c1 | -9.8% | -6.4 | -36.9% | 0.6 | -28.8% | 34.0%
Cn1cccc1Cc1nnc(SCC(=O)Nc2ccc(F)cc2)n1-c1ccc(F)cc1 | u | -14.5 | 44.7µM* | -12.8 | u | -16.8%
CCN(CC)CCCNc1cc(C)nc2cc(-c3cccs3)nn12 | -14.7% | -1.5 | 44.7µM* | -1.2 | -37.2% | 28.5%
CC(C)c1nc(SCC(=O)Nc2ccc(N(C)C)cc2)c2ccccc2n1 | u | u | 8.91µM* | -2.7 | u | -11.7%
CC(C)n1c(SCC(=O)Nc2nncs2)nnc1C1CC1 | -19.6% | -1.0 | 28.7% | 4.9 | -9.8% | 26.7%
Cc1sc(NC(=O)CSc2nnc(N)s2)c(C#N)c1C | -6.2% | 8.7 | -5.1% | 31.0 | -1.5% | 38.4%
COc1cc(NS(=O)(=O)c2ccc(NC(=S)NC(=O)c3sc4ccccc4c3Cl)cc2)nc(OC)n1 | -33.1% | -15.2 | u | -28.7 | 50.1µM* | u
COc1cc2c(C#N)c(N3CCN(c4ccccc4OC)CC3)nc(N)c2c(N)n1 | -31.2% | -1.9 | u | -1.6 | u | -11.2%
SMILES | JMJD2A Tudor | Six1-Eya2 inh | G9a block | CtBP-E1A blk | BAZ2B inh | HP1b chromo inh
CN(CCc1ccccn1)C(=S)NC(=O)c1ccco1 | -6.9% | 3.5 | 20µM* | 15.5 | u | 0.7%
Cc1ccc(CNc2oc(-c3ccc(COc4ccc(C)cc4)o3)nc2C#N)cc1 | -33.8% | x | u | x | u | -9.1%
COc1ccc(S(=O)(=O)NCc2ccncc2)cc1NC(=O)c1ccccc1F | -19.0% | -0.4 | u | -5.8 | -7.3% | 33.9%
COc1ccc(C(=O)/C=C/Nc2ccc(S(=O)(=O)Nc3cccc(C(C)=O)c3)cc2)cc1 | -1.4% | -13.0 | u | -10.4 | 2.7% | 25.9%
CCOC(=O)N1CCC(NC(=O)c2cc(COc3c(C)cccc3C)on2)CC1 | -3.0% | -1.1 | 60.6% | 3.1 | -3.3% | 48.4%
Clc1cccc(Cl)c1C1=NOC(c2nnc(-c3ccccc3)o2)C1 (configuration not stated) | 11.1% | 4.7 | u | -2.5 | 14.6% | 46.0%
Cc1ccc(O)c(-c2cc3ccccc3[nH]2)c1 | u | -13.0 | u | -1.5 | 44.7µM* | u
COC(=O)CN1C(=O)C(O)(c2c(C)[nH]c3ccccc23)c2ccccc21 (configuration not stated) | -15.7% | x | 7.6%[59 µM] | x | 32.0% | 71.7%
CCCCn1nnnc1SCC(=O)Nc1ccc(F)cc1 | -0.6% | 5.3 | 0.5% | -2.0 | 4.9% | 56.1%
COc1ccc(C2CC(=O)c3cc(-c4nc(-c5cccc([N+](=O)[O-])c5)cs4)c(=O)n(-c4cc(C)cc(C)c4)c3C2)cc1 (configuration not stated) | -9.6% | x | -37.0%[59 µM] | x | -10.5% | 18.3%
Cc1ccc(C(=O)N(Cc2ccc(N(C)C)cc2)Cc2ccco2)cc1 | 39.8µM* | x | 14.1µM* | x | 35.5µM* | u
C/C(=N/NC(=O)c1ccc(C)s1)c1cccnc1 | 35.5µM* | -11.2 | u | -27.9 | -29.1% | 24.0%
Cn1c(CCNC(=O)c2ccco2)nc2cc(NC(=O)c3ccco3)ccc21 | 3.0% | 3.2 | 14.1µM* | 5.1 | -6.8% | 43.4%
COCCCNC(=O)c1cccs1 | 1.4% | 2.6 | 6.5% | -1.0 | 11.9% | 73.9%
O=C(Nc1ccc2nc(-c3ccco3)[nH]c2c1)c1cccs1 | -16.1% | u | 14.1µM* | u | u | 16.7%
Cc1cc(OCC(=O)Nc2ccc(S(=O)(=O)N3CCN(C)CC3)cc2)cc(C)c1Cl | 50.1µM* | -22.1 | u | -20.3 | 50.1µM* | -17.4%
Cc1cn([C@H]2C[C@H](O)[C@@H](CNCc3cccc(OC4CCCC4)c3)O2)c(=O)[nH]c1=O | x | 9.0 | x | -6.7 | x | x

Source: PubChem (National Center for Advancing Translational Sciences (NCATS))
